Data on five compounds can be found in PubChem BioAssay (NCATS).

The structures appear in SMILES notation. Results filed as inconclusive are left out. The source made the active and inactive calls. Unless noted, calls come from the whole dose curve; as a rule, active = well fitted curve in the direction sought with a large enough effect; inconclusive = small, poorly fitted or top-dose-only effect, or another doubt; inactive = no such curve, though single readings can be large; an effect the other way counts as inactive or inconclusive.

Assay [1] is described as follows: P-glycoprotein substrates identified in KB-3-1 adenocarcinoma cell line, qHTS therapeutic library screen (AID 1346986).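 Note: potency is the fitted concentration of half-maximal effect; potency is for cytotoxicity meaning loss of cell viability; nearly all actives have a fitted effect of over 60% in size.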 Summed up: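 Dose-response cytotoxicity, KB-3-1 vs P-gp-high KB-8-5-11, no colchicine in assay medium. Read: CellTiter-Glo at 72 h.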
Background: Quantitative high-throughput screening tests each substance at several concentrations.

Assay [2] is described as follows: Primary qHTS for inhibitors of nuclear receptor binding SET domain protein 2 (NSD2) in an isogenic RCH-ACV NSD2 p.E1099K mutant (9B) (AID 1645876). Note: potency is the fitted concentration of half-maximal effect; nearly all actives have a fitted effect of over 70% in size.
A short description of assay [3]: Primary qHTS for inhibitors of nuclear receptor binding SET domain protein 2 (NSD2) in an RCH-ACV wild type WT cells (2C) (AID 1645877). Note: potency is the fitted concentration of half-maximal effect; nearly all actives have a fitted effect of over 70% in size.
Assay [4] deals with Glutathione peroxidase 1 (Homo sapiens) (UniProt P07203). The assay is described as follows: Primary qHTS Assay for Inhibitors of Recombinant Selenoprotein Glutathione Peroxidase 1 (GPX1) (AID 1845191). Note: nearly all actives have a fitted effect of over 65% in size. Summed up: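 NADPH consumption tracked by fluorescence at 340/450 nm between t=0 and t=15 min, room temperature. Final mix: 10 nM GPX1, 100 nM glutathione reductase, 1 mM GSH, 0.5 mM NADPH, 0.5 mM cumene hydroperoxide, 0.01% BSA; 30 min compound–enzyme preincubation.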
Glutathione peroxidase 1 (Homo sapiens), sequence (P07203 whole entry, looked up): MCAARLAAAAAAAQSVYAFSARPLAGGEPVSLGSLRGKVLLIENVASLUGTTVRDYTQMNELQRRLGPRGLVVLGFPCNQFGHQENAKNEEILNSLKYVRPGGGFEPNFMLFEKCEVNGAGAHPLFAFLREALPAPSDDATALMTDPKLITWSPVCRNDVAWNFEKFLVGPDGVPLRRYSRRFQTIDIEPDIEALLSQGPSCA

A short description of assay [5]: P-glycoprotein substrates identified in KB-8-5-11 adenocarcinoma cell line, qHTS therapeutic library screen (AID 1346987). Note: nearly all actives have a fitted effect of over 65% in size. Note: potency is the fitted concentration of half-maximal effect. In a few lines: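 In this qHTS, P-gp-rich KB-8-5-11 cells received library compounds across a concentration range. Viability was quantified by luminescence after 72 h at 37 degree C.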
Assay [6] is described as follows: qHTS Assay for Identifying Gametocytocidal Compounds (AID 743244).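 Note: % is set by controls: 0 for no effect and ±100 for the full control effect; actives lower the fluorescent signal which means gametocytes are killed.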 Conditions: P. falciparum 3D7 stage III-V gametocytes, alamarBlue, 72 h; max response: stronger effect = lower value. In a few lines: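 In this qHTS viability screen, late-stage 3D7 gametocytes are incubated with compound for 72 h, then with alamarBlue for 24 h; reduced resorufin fluorescence marks killing.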

For assay [7], the target named is Furin (Homo sapiens) (UniProt P09958). Description: Furin counterscreen qHTS for Zika virus inhibitors (AID 1347149).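 Note: purified recombinant full-length human furin enzyme at 5 nM; fluorescence gain from furin cutting a BOC-RVRR-AMC peptide substrate over 15 min; top concentration of the series differs between compounds; plate controls were no-inhibitor control for no effect and no-enzyme control for full effect; nearly all actives have a fitted effect of over 70% in size.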 In a few lines: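 Counterscreen measures cleavage of 2 microM BOC-RVRR-AMC, below its ~15 microM Km, by 5 nM full-length human furin at pH 7.0 after a 15-min compound preincubation. Inhibition derives from the 15-min fluorescence increase at 37C.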
Furin (Homo sapiens), sequence (P09958 whole entry, looked up): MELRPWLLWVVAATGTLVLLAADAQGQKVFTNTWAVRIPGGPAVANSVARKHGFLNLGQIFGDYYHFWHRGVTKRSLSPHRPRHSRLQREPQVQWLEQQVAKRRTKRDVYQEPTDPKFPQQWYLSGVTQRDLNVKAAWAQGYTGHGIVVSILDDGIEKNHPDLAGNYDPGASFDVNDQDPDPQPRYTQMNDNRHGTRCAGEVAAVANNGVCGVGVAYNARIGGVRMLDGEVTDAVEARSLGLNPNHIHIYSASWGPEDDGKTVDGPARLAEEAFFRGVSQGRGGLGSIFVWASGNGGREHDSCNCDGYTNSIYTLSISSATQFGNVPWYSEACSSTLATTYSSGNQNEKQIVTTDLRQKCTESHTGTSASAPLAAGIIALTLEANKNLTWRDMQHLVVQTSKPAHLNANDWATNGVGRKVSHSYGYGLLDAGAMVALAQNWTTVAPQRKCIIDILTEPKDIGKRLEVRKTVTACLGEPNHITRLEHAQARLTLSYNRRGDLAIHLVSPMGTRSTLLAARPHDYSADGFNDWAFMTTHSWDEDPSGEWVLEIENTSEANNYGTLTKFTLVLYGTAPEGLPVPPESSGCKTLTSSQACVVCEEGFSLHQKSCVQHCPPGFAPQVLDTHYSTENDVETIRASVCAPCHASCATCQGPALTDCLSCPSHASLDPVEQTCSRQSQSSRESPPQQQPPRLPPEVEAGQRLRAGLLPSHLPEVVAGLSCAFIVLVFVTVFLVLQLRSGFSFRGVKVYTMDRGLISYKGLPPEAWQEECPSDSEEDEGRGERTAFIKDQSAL
(A counterscreen serves to expose hits that act by an unwanted route or on another target.)

For assay [8], the system named is Zika virus NS2B-NS3 protease (unlinked). Description: Optimization of GU AMC qHTS for Zika virus inhibitors: Unlinked NS2B-NS3 protease assay (AID 1347151).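 Note: 0% = no-inhibitor control and -100% = no-enzyme control; nearly all actives have a fitted effect of over 80% in size.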 In a few lines:
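Percent inhibition is derived from the 15-min change in AMC fluorescence, normalized against no-inhibitor and no-enzyme controls, then fitted to a 4-parameter Hill curve. Aprotinin was the intraplate control.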

A short description of assay [9]: Vero cells viability qHTS for Zika virus inhibitors (AID 1347167). Note: % is set by controls: 0 for no effect and ±100 for the full control effect. In a few lines:
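Luminescent ATP readout (CellTiter Glo) after 30 min at 37 degrees C gives viability; cells in DMEM + 4% FBS were treated 24 to 48 hours with compound, following overnight attachment.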

Assay [10] in a line: Primary qHTS for Huh7 cytotoxicity: counterscreen for inhibitors of MERS-S pseudotyped particle cell entry (AID 1479147; calls by dose curve). Conditions: outcome: dose series up to 57.1 µM unless noted.
Assay [11] can be described thus: Primary qHTS for Vero E6 cytotoxicity: counterscreen for inhibitors of SARS-S pseudo-typed particle cell entry (AID 1479150; calls by dose curve). As to conditions: outcome: dose series up to 57.1 µM unless noted.
Assay [12] in a line: Cytotoxicity counterscreen for inhibitors of SARS-CoV-2 cell entry (AID 1645845; calls by dose curve; note: nearly all actives have a fitted effect of over 50% in size). In a few lines:
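ATP-content luminescence (ATPLite 1step, 15 min RT) read after 48 h compound exposure of Expi293F cells stably expressing human ACE2; normalized to cells-only wells and media-only wells.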

Assay [13] deals with Phospholipid hydroperoxide glutathione peroxidase GPX4 (Homo sapiens) (UniProt P36969). The assay is described as follows: Primary qHTS Assay for Inhibitors of Recombinant Selenoprotein Glutathione Peroxidase 4 (GPX4) (AID 1845192). Note: nearly all actives have a fitted effect of over 65% in size. Summed up:
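NADPH consumption followed by fluorescence at 340/450 nm, t=0 and after 15 min at room temperature. Reaction started with cumene hydroperoxide (0.5 mM final) after 30 min compound–GPX4 preincubation; final 200 nM GPX4, 100 nM GR, 1 mM GSH, 0.5 mM NADPH.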

Assay [14] relates to astro. Description: Drug repurposing screens with cells derived from glioblastoma tumor samples (AID 1345199). Note: % is set by controls: 0 for no effect and ±100 for the full control effect; nearly all actives have a fitted effect of over 40% in size. Conditions: viability, ATP luminescence, 48 h; series mostly up to 45.9 µM. Summed up:
(§1)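 Primary testing used CD133+ neurospheres from four GBM patients, seven concentrations, 48 h exposure and ATP-based viability; confirmation added three slower-growing patient lines.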

Assay [15] in a line: qHTS for Inhibitors of the Functional Ribonucleoprotein Complex (vRNP) of Lassa (LASV) Arenavirus: LASV Primary Screen - GLuc reporter signal (AID 1347082; calls by dose curve; tested in HEK293 reporter line; note: % is set by controls: 0 for no effect and ±100 for the full control effect; nearly all actives have a fitted effect of over 60% in size).
Assay [16] addresses Luciferin 4-monooxygenase (Photinus pyralis) (UniProt P08659). The assay is described as follows: Biochemical firefly luciferase enzyme assay for NPC (AID 624030).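 Note: purified P. pyralis luciferase at 10 nM with luciferin and ATP substrate; 0% = DMSO and -100% = full luciferase inhibition by PTC124 control; nearly all actives have a fitted effect of over 70% in size.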 Summed up:
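Direct inhibition of firefly luciferase enzyme (10 nM final, 50 mM Tris Acetate) assessed by luminescence within 5 minutes. Percent activity scaled between DMSO and PTC124 positive control, with concentration-effect curves classified by fit quality and response.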

A short description of assay [17]: Primary qHTS for inhibitors of MERS-S pseudo-typed particle cell entry (AID 1479149; calls by dose curve; note: nearly all actives have a fitted effect of over 60% in size).
The nature of assay [18]: Primary qHTS to identify inhibitors of SARS-CoV-2 cell entry (AID 1645846; calls by dose curve; note: nearly all actives have a fitted effect of over 45% in size). Conditions: activity change, negative = inhibition: at 57.1 µM (top of the series) unless noted. In a few lines:
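Data are normalized to wells receiving SARS-CoV-2-S pseudoparticles and those given bald particles. Entry signal was luciferase luminescence in stable hACE2 Expi293F cells, 48 hr post-infection, after 1 hr compound pretreatment.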

Assay [19] is described as follows: Drug repurposing screens with cells derived from glioblastoma tumor samples (AID 1345199). Note: % is set by controls: 0 for no effect and ±100 for the full control effect; nearly all actives have a fitted effect of over 40% in size. As to conditions: GBM patient neurospheres viability, ATP luminescence, 48 h; Potency: tumour line A; series mostly up to 45.9 µM. Summed up:
as §1

Phospholipid hydroperoxide glutathione peroxidase GPX4 (Homo sapiens), sequence (P36969 whole entry, looked up): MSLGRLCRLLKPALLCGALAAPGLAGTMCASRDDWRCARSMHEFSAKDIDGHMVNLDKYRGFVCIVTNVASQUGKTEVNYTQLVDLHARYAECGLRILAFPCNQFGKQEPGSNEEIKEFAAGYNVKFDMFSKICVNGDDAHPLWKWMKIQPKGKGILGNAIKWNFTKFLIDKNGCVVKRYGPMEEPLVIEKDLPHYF
Luciferin 4-monooxygenase (Photinus pyralis), sequence (P08659 whole entry, looked up): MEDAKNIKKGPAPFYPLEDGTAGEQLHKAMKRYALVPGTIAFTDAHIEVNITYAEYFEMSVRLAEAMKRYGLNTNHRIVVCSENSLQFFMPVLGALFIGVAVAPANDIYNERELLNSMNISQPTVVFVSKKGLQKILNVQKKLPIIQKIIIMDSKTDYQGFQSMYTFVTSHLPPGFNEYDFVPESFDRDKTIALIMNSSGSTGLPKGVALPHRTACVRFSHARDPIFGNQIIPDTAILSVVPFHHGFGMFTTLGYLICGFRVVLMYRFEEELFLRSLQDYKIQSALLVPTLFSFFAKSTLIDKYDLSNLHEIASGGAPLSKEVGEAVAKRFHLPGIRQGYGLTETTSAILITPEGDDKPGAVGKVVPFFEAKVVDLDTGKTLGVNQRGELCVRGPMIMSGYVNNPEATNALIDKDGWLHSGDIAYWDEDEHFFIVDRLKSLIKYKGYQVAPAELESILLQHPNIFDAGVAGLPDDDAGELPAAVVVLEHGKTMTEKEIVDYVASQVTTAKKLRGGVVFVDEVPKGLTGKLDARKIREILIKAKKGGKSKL

`COC[C@@H]1OC(=O)/C(=C\N(C)CCCN(C)C)C2=C(O)C(=O)C3=C([C@@H](OC(C)=O)C[C@@]4(C)[C@@H]3CC[C@@H]4O)[C@@]21C`: the figures for the Potency in assay [1], in assay [2] and in assay [3] were 13 µM (active), 2.59 µM (active) and 2.59 µM (active), respectively. In addition, the Potency result in [4] was “inactive”.

As to `COCC1OC(=O)c2coc3c2C1(C)C1=C(C3=O)C2CCC(=O)C2(C)CC1OC(C)=O` (configuration not stated), the Potency is 20.6 µM (active) in [1], 6.51 µM (active) in assay [5], 3.66 µM (active) in [2] and 1.3 µM (active) in [3].

In the case of `Cc1ccc2c(c1)[C@]13CCCC[C@@H]1[C@H](C2)N(C)CC3`, the max response in assay [6] was -5.26% (inactive). In addition, the Potency entry in assay [5], in assay [7], in [9], in assay [12], in [4] and in assay [13] was “inactive” each time. Also, the Potency entry in assay [14] is “inactive”. The result in [8], in [10] and in assay [11] was inactive.

As for `C=C1C(C)C2C(Cc3ccccc3)NC(=O)C23C(OC(C)=O)C=CC(C)(O)CC(C)CC=CC3C1O` (configuration not stated), in assay [15], the Potency entry was “inactive”.

As for `CCOC(=O)C1(c2ccccc2)CCCN(C)CC1` (configuration not stated), the Potency entry in [16], in [5], in assay [17], in [12], in assay [4] and in [13] was “inactive” in each case. For the same compound, the Potency entry in assay [19] and in assay [14] was “inactive” each time. For the same compound, the max response in assay [6] is 9.62% (inactive). Besides, the outcome in assay [10] and in [11] was inactive. Further, the activity change, negative = inhibition in [18] was -23.2%.
